We go through four compounds from PMC5540273 (PLoS ONE, 2017).

Among the test systems are FGR; FLT1; FLT3-autoinhibited; FLT3; FLT4; FRK; FYN; GAK; GRK1.
Common to all, as to details: concentration: 1 μM, replicates: in singlicate; n = 1
For a further assay, the system named is T1, GCN2(Kin.Dom.2,S808G).
T1 construct: gene EIF2AK4
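Further: KINOMEscan kinase panel screen.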

Regarding `CCCNC(=O)Nc1ccc(Oc2ncnc3ccn(C)c23)cc1`, the “%Inh” value was determined as 0% with FGR; 0% in the assay with FLT1; 2% in the assay with FLT3-autoinhibited; 45% in the assay with FLT3; 10% in the assay on FLT4; 0% in the assay with FRK. In addition, the “%Inh” value in the assay with FYN is recorded as 1%; in the assay on GAK it was 3%; with GCN2(Kin.Dom.2,S808G), 10%; in the assay on GRK1, 24%.
Regarding `O=C(Nc1n[nH]c2cc(-c3ccccc3F)ccc12)C1CC1` [SB-733371], the “%Inh” value in the assay on FGR is reported as 14%; with FLT1, 29%; in the assay on FLT3-autoinhibited, 0%; in the assay on FLT3, 38%; in the assay on FLT4 it was 0%; in the assay with FRK, 0%. For the same compound, the “%Inh” value is on record as 0% with FYN, 0% in the assay on GAK, 0% in the assay on GCN2(Kin.Dom.2,S808G) and 12% with GRK1.
Regarding `CCS(=O)(=O)c1ccc(OC)c(Nc2ncc(-c3ccc(F)cc3)o2)c1.Cl` [GW591947], the “%Inh” value is listed as 0% in the assay with FGR; 26% in the assay on FLT1; 0% with FLT3-autoinhibited; 0% in the assay with FLT3; 6% in the assay on FLT4; 0% in the assay with FRK. In addition, the “%Inh” value with FYN was 9%; with GAK, 0%; with GCN2(Kin.Dom.2,S808G), 16%; with GRK1, 0%.
In the case of `CN1C(=O)C(Nc2ccccc2)=C(c2ccccc2)C1=O` [SB-300079], the “%Inh” value in the assay on FGR, with FLT1, in the assay on FLT3-autoinhibited, with FLT3, in the assay with FLT4 and in the assay with FRK was 0% in each case. In addition, the “%Inh” value came out at 0% with FYN, 0% in the assay with GAK, 6% in the assay with GCN2(Kin.Dom.2,S808G) and 26% in the assay on GRK1.
